Screening results (PubChem BioAssay)
Most compounds without a hit are left out; they make up all but 21% or so of the library.
Shiga toxin inh: blocks Shiga toxin action in Vero cells. Vero cells, Shiga toxin protein synthesis inhibition reporter. inhibition, % at 38.7 µM. 290,000 compounds, 9.2% hits. AID 2315; in the data active = inhibition mostly above about 28%, no sharp cut-off; inactive = mostly below about 43%
CHX counter: counter-screen hit for Shiga toxin inhibitors, cycloheximide | cell reporter, cycloheximide protein synthesis inhibition counterscreen | 300,000 compounds, 12% hits | max response, % | AID 2314; in the data active = max response mostly above about 13%, no sharp cut-off; inactive = mostly below about 14%; note: read at 38.3 µM for the half of the compounds with a filed dose
Pf growth 48h: inhibits P. falciparum growth in the first generation, 48 h. P. falciparum luciferase growth in erythrocytes, 48 h. Potency, µM (top dose mostly 28.7 µM), hits mostly inhibitors. 310,000 compounds, 5.9% hits. AID 504832
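Cell-based growth assay: transgenic P. falciparum expressing firefly luciferase, cultured in red cells within RPMI 1640 containing 0.5% w/v Albumax, 24 mM bicarbonate and gentamycin. A drop in luciferase activity indicates inhibition.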
HCMV inh: human cytomegalovirus inhibition; HFF cells, HCMV-luciferase reporter, 72 h; hits give low values; activity change, negative = inhibition, % at 57.5 µM; 410,000 compounds, 4.5% hits; in the data active = activity change below about -60%; inconclusive = no clear call, values can overlap the other calls; inactive = above about -39%
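Luciferase read-out from HCMV-luciferase-infected HFFs (MOI 1 PFU/cell) 72 h post infection at 37C; compounds added after 16 h cell attachment; activity normalized between buffer-only basal and Salinomycin (10uM) inhibitor controls.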
Pf growth 96h: inhibits malaria parasite growth, 96 h | P. falciparum luciferase reporter growth, 96 h | Potency, µM (titrated, usually from 28.7 µM), usual class: inhibitors | 320,000 compounds, 6.9% hits | AID 504834
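Compounds incubated with erythrocytes infected by luciferase-expressing P. falciparum (2% hematocrit, 0.05% parasitemia final) for 96 hours, 37 C in 5% CO2. Growth inhibition scored as decreased luciferase luminescence.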
HCV inh: HCV inhibition; Huh7.5.1 HCVcc-Cre infection, luciferase reporter, 44 h; Potency, µM (highest dose often 41.8 µM), actives largely listed as inhibitors; 340,000 compounds, 3.4% hits; AID 651820
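Seed cells (1,000/well) for 4 h; treat with compound and infect with HCVcc-Cre, moi about 0.5. Incubate 44 h, then detect luciferase activity.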
Large screens that a line does not name were inactive. Unless noted, calls come from the whole dose curve; as a rule, active = well fitted inhibition curve with a large enough effect; inconclusive = small, poorly fitted or top-dose-only effect, or another doubt; inactive = no such curve, though single readings can be large or run the other way.

COc1ccc(C(=O)CSc2nc3ccccc3n2CC(=O)c2ccccc2)cc1	Pf growth 48h inconclusive, HCMV inh -66, HCV inh inconclusive
CC(NC(=O)c1ccccc1)c1nc2ccccc2n1Cc1ccc(Cl)cc1 (centres undefined)	none (no result: Shiga toxin inh, CHX counter, Pf growth 48h, Pf growth 96h, HCV inh)
Cc1ccc(NC(=O)C2COc3ccccc3O2)cc1S(=O)(=O)N1CCCCC1 (centres undefined)	Pf growth 48h 9.28µM, HCMV inh inconclusive, Pf growth 96h inconclusive, HCV inh 11.2µM (no result: Shiga toxin inh, CHX counter)
C#CCOCCOCCOCCNc1nc(N2CCN(C(=O)CCCCCCCCCCNC(=O)Cn3cc(C[C@@H](C)O)nn3)CC2)nc(N2CCN(C(=O)CCCCCCCCCCNC(=O)[C@@H]([C@H](C)CC)n3cc(CCCCCN)nn3)CC2)n1	Pf growth 48h 2.33µM, Pf growth 96h inconclusive, HCV inh inconclusive (no result: Shiga toxin inh, CHX counter, HCMV inh)
Cc1cc(C)c(C(=O)/C=C/c2ccco2)c(=O)[nH]1	none
CC(C)c1ccccc1NC(=O)c1cnccn1	none (no result: Pf growth 96h)
C(=C/c1ccccc1)/c1ccccc1	none (no result: Shiga toxin inh, CHX counter, Pf growth 48h, Pf growth 96h, HCV inh)
N/C(Cc1ccc([N+](=O)[O-])cc1)=N\OC(=O)c1ccccc1Br	Pf growth 48h inconclusive, HCV inh inconclusive
CCCCC(CCC(=O)O)(C(=O)OCC)c1csc(Nc2ccc(C)cc2)n1 (centres undefined)	HCMV inh inconclusive, Pf growth 96h 4.7µM
CCc1nc2n(n1)C(O)c1cc([N+](=O)[O-])ccc1S2 (centres undefined)	HCV inh inconclusive
Cc1nc2c(c(=O)c3ccccc3n2C)c(=O)n1C1CCCC1	none (no result: Shiga toxin inh, CHX counter, Pf growth 48h, Pf growth 96h, HCV inh)
COc1ccccc1C1=NOC(C(=O)N2CCN(C(=O)c3ccco3)CC2)C1 (centres undefined)	Pf growth 96h inconclusive
COc1cccc(-n2c(N)c(-c3nc4ccccc4[nH]3)sc2=S)c1	none
CCOc1ccc(N2CC(C(=O)Nc3ccc(F)cc3F)CC2=O)cc1 (centres undefined)	HCMV inh -101.6, Pf growth 96h 9.28µM
CC(C)CC(C(=O)O)C(C)CC(=O)Nc1ccn(-c2ccccc2)n1 (centres undefined)	none
Cc1ccc(O)c(NC(=O)C2=CC(c3ccco3)=NS(=O)(=O)N2C)c1	none
CC(=O)c1ccc(S(=O)(=O)Nc2cccc(-c3ccc(N4CCCCC4)nn3)c2)cc1	none (no result: Shiga toxin inh, CHX counter, Pf growth 48h, Pf growth 96h, HCV inh)
COc1cccc(NC(=O)COc2cccc3c2CCNC3=O)c1	Pf growth 96h inconclusive (no result: Shiga toxin inh, CHX counter)
O=C(O)c1ccccc1N/N=C/c1c(Sc2nnnn2-c2ccccc2)nc2ccccn2c1=O	Pf growth 48h inconclusive, Pf growth 96h 0.586µM
CS(=O)(=O)Oc1ccc(Br)cc1/C=C1/N=C(c2ccco2)OC1=O	Pf growth 96h 10µM
Cc1ccc(S(=O)(=O)N2CCC(C(=O)N3CCC[C@H]3C(=O)NCC(C)C)CC2)cc1	Pf growth 48h inconclusive
CC[C@H]1OC(=O)[C@H](C)C(=O)[C@H](C)[C@@H](OC2O[C@H](C)C[C@H](N(C)C)[C@@H]2O)[C@@](C)(OC)C[C@@H](C)C(=O)[C@@H](C)C2N(CCCCn3cnc(-c4cccnc4)c3)C(=O)O[C@@]21C (some centres undefined)	Pf growth 48h inconclusive, Pf growth 96h 13.5µM (no result: Shiga toxin inh, CHX counter, HCMV inh, HCV inh)
CC(=O)Oc1ccc(-c2ccc(C(=O)NCCc3ccc(S(N)(=O)=O)cc3)cc2)cc1	none
CCc1ccc(C(O)c2ncc(-c3cccc(C)c3)[nH]2)cc1 (centres undefined)	none (no result: Shiga toxin inh, CHX counter, Pf growth 48h, Pf growth 96h, HCV inh)
COc1ccc(CNc2ccc(C)cc2)cc1Br	Shiga toxin inh 43.0, CHX counter 23.1, HCV inh inconclusive
Oc1nc(Nc2ccc(F)cc2)sc1/C=C1\C=Nc2ccccc21	Pf growth 48h 13µM, HCMV inh inconclusive, Pf growth 96h inconclusive, HCV inh inconclusive
COc1ccc(C(=O)C(C)N(C(=O)c2ccc(Cl)cc2Cl)N2C(=O)C3C4C=CC(C4)C3C2=O)cc1 (centres undefined)	Pf growth 48h 7.38µM, Pf growth 96h inconclusive
CCCC(=O)Nc1ccc(C(=O)Nc2cccc(OC)c2)cc1	Shiga toxin inh 68, CHX counter 47, HCMV inh -74
Cn1c(N)c(C(=O)Nc2ccccc2F)sc1=S	CHX counter 9.0
COc1cc(-c2noc(-c3ccco3)n2)cc(OC)c1OC	Shiga toxin inh 80, CHX counter 18, HCV inh 13µM
Cc1cc(C)n(-c2ccnc3cc(Cl)ccc23)n1	CHX counter 18
O=C(NCc1ccc(Cl)cc1)c1cc2c(s1)CS(=O)(=O)C2	HCMV inh inconclusive
Cc1ccc(OC2CCN(C(=O)[C@H]3O[C@@H](n4cnc5c(N)ncnc54)[C@H](O)[C@@H]3O)CC2)cc1	none (no result: Shiga toxin inh, CHX counter, Pf growth 48h, Pf growth 96h, HCV inh)
C[C@H]1CNC(=O)c2c(C(=O)N3CCN(c4ccccc4)CC3)ncn21	none (no result: Shiga toxin inh, CHX counter, Pf growth 48h, Pf growth 96h, HCV inh)
O=C(Nc1ncc(Cc2ccccc2)s1)C1=NCCN1	Shiga toxin inh 58
Cc1cccc(C(C)n2nnc3ccccc32)c1O (centres undefined)	Pf growth 48h 15µM, Pf growth 96h 10µM, HCV inh inconclusive (no result: Shiga toxin inh, CHX counter)
COc1ccc(C)cc1NC(=O)C(NCC(O)c1ccccc1)c1ccccc1 (centres undefined)	Pf growth 48h inconclusive, Pf growth 96h 10µM
CCOC(=O)C1=C(Cc2ccc(C)cc2)C(=O)c2ccccc2C1=O	CHX counter 18.8, Pf growth 96h 2.33µM (no result: Pf growth 48h, HCV inh)
Cc1cccc(NC(=O)CSc2nc(C)c(CC(=O)c3ccc(Br)cc3)c(C)c2C#N)c1C	HCMV inh -79.1 (no result: Pf growth 96h)
